From PubChem BioAssay (NCI)
Compounds without any hit were thinned out: in the full panel of roughly 83,000, 20% have a hit.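 Single-dose data. Exposure time 48 hours. Values below 10 considered active.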 A number with no mark means an inactive call. The source made the active and inactive calls.

Experiments:
Experiment in all cases: NCI-60 one-dose screen, 48 h (100 = growth as untreated, 0 = no growth, -100 = all killed)
Settings in all cases: 10 µM unless noted
T-47D breast = test system: T-47D breast
BT-549 breast = test system: BT-549 breast
MDA-MB-435 melanoma = test system: MDA-MB-435 melanoma
SW-620 colon = test system: SW-620 colon
MCF7 breast = test system: MCF7 breast
HCT-116 colon = test system: HCT-116 colon
HCC-2998 colon = test system: HCC-2998 colon
KM12 colon = test system: KM12 colon

Row | SMILES | growth (T-47D breast) | growth (BT-549 breast) | growth (MDA-MB-435 melanoma) | growth (SW-620 colon) | growth (MCF7 breast) | growth (HCT-116 colon) | growth (HCC-2998 colon) | growth (KM12 colon)
1 | Clc1ccc2c(NCCNc3nc(-c4ccccc4)cc(-c4ccccc4)n3)ccnc2c1 | -59.7% (active) | 75.1% | -82.6% (active) | -53.7% (active) | -68.7% (active) | -69.9% (active) | -28.7% (active) | 5.29% (active)
2 | CC(=O)c1c(C)[nH]c(-c2nc3ccc(N4CCN(C)CC4)cc3[nH]2)c1-c1ccc(N(C)C)cc1 | 23.8% | 51.6% | 27.1% | 56.8% | 8.22% (active) | 23.2% | 30.3% | 37.2%
3 | COc1ccc(CCN2C(=O)C(C)(C)SC2=S)cc1OC | 104% | 105% | 99.2% | 103% | 98.5% | 97.6% | 106% | 101%
4 | N#CC1C(=N)Cc2ccccc2-c2ccccc21 (stereo not given) | 60.9% | 41.5% | -23.8% (active) | 19.2% | 31.4% | 33.1% | 86.8% | 18%
5 | CC(=O)Oc1ccccc1C(=O)/C=C/c1cccc([N+](=O)[O-])c1 | 74.2% | 104% | 55.7% | 43% | 39.9% | 10.8% | 101% | 34.7%
6 | CN1CCN(c2nc(-c3csc(-c4cccs4)n3)cc3ccccc23)CC1 | 52.1% | 70.4% | 12.2% | 9.06% (active) | 40.8% | 46.7% | -38.2% (active) | 5.42% (active)
7 | COc1cccc(-c2nn(-c3ccccc3)cc2-c2ccnc(NCCNS(=O)(=O)c3cccc(F)c3)c2)c1 | 6.41% (active) | 46.9% | 20% | 46% | 14.1% | 21.4% | 17.1% | 19.6%
8 | CN(C)CCCCC(C(=O)CBr)(c1ccccc1)c1ccccc1 | -54.2% (active) | 24.3% | 36.3% | -49.7% (active) | 3.55% (active) | -60.1% (active) | 71.7% | 68.8%
9 | COc1ccc(/C(=C\c2ccc3c(c2)OCO3)C(=O)Nc2nc3ccccc3s2)cc1OC | 92.3% | 88.7% | 95.7% | 102% | 89.5% | 73.6% | 102% | 85.4%
10 | COc1ccc(-c2nc3c(c(C)nn3-c3ccc(F)cc3)c(=O)[nH]2)cc1 | 20.2% | 76.3% | 74.7% | 74.6% | 73.7% | 48.5% | 98.4% | 84.4%
11 | O=C(CCCCCn1c2ccccc2c2c3c(c4c5ccccc5[nH]c4c21)C(=O)N(O)C3=O)N1CCOCC1 | 23.6% | 60.3% | 54.9% | 56.4% | 15.7% | 24.3% | 18.8% | 47.6%
12 | C/C(=C(/c1ccccc1)c1ccc(N2C(=O)c3cccc4c(NCc5ccccc5)ccc(c34)C2=O)cc1)c1ccccc1 | 76% | 100% | 102% | 95.2% | 89.9% | 87.1% | 109% | 91.5%
13 | c1ccc2c(-c3nc(-c4c[nH]c5ncccc45)cs3)c[nH]c2c1 | 93.8% | 97% | 84.8% | 103% | 83% | 95% | 102% | 90.6%
14 | Nc1c(C(=O)Nc2cccc(Cl)c2)sc2ncc(Cl)cc12 | 49.6% | 68.8% | 77.5% | 66.6% | 84% | 19.6% | 78.2% | 63.3%
15 | COC(=O)c1cc(=O)nc(N/N=C/c2ccc(C)cc2)s1 | 105% | 99.6% | 115% | 106% | 89.9% | 105% | 106% | 110%
16 | O=Cc1nc2ccccc2[nH]1 | 91.9% | 101% | 107% | 101% | 96.4% | 88.5% | 107% | 99.8%
17 | CC1(C)C(=O)/C(=C\c2cccnc2)C[C@]2(C)[C@H]3CC[C@@H]4[C@@H](C(=O)/C=C/c5ccncc5)CC[C@@]4(C)[C@]3(C)CC[C@@H]12 | 16.9% | 8.03% (active) | -11.4% (active) | 8.95% (active) | 26.2% | -86.9% (active) | 59.7% | -20.9% (active)
18 | O=C1C(=O)c2ccccc2C(O)=C1CCCc1ccc(C2CCCCC2)cc1 | 44% | 52.6% | 53.7% | 36.8% | 32.9% | 19.4% | 29.5% | 24.2%
19 | Nc1c2c(nc3ccc(Cl)cc13)CC(c1ccccc1)CC2=O (stereo not given) | 54.1% | 39.8% | -39.7% (active) | 24.8% | 19% | 20.3% | 67.3% | 26.4%
20 | Cc1cc(N(CCCNc2ccnc3cc(Cl)ccc23)Cc2ccco2)nc(N2CCOCC2)n1 | 88.5% | 58.4% | 62.9% | 63.3% | 63.4% | 43.8% | 87.4% | 79.3%
21 | COc1cc2c(cc1-c1c(C)noc1C)ncc1nc(C3CC3)n([C@H](C)COC(F)F)c12 | 32.7% | 71.6% | 44.3% | 62.7% | 21.7% | 37% | 57.3% | 51.5%
22 | N#CC1=C(N)Oc2ccc3ccccc3c2C1c1ccccc1Cl (stereo not given) | 38% | 31.7% | -8.55% (active) | 30.6% | 18.1% | 18.3% | 76% | 36%
23 | COC(=O)[C@]12CC[C@@H](C(/C=C/c3cccnc3)=N/O)[C@@H]1[C@H]1CC[C@@H]3[C@@]4(C)CC(=C/c5cccnc5)/C(=N/O)C(C)(C)[C@@H]4CC[C@@]3(C)[C@]1(C)CC2 | 27.3% | 22.8% | 36.2% | 45.5% | 25.6% | 18.9% | 45.9% | 37.7%
24 | c1ccc2[nH]c(-c3ccc(Nc4nc(N5CCCCC5)nc(N5CCOCC5)n4)cc3)nc2c1 | 23.4% | 23.1% | -27.3% (active) | 5.3% (active) | 3.49% (active) | 9.65% (active) | -1.07% (active) | 14.3%
25 | Cc1ccc(-c2nc3ccc(Cl)cc3c(=O)n2N2C(=O)CSC2c2ccccc2Cl)cc1 (stereo not given) | 75.8% | 100% | 66.9% | 77.8% | 94.1% | 53.1% | 93.4% | 82.3%
26 | Cc1cc(Nc2ccc(F)cc2)nc(N2CCN(c3ccnc4cc(Cl)ccc34)CC2)n1 | 10.8% | 47.5% | 13.2% | 23.1% | 9.35% (active) | 4.86% (active) | 25.8% | 21.6%
27 | O=C1C(Cl)=C(Nc2ccc(S(=O)(=O)c3ccc(NC4=C(Cl)C(=O)c5ccccc5C4=O)cc3)cc2)C(=O)c2ccccc21 | -39.6% (active) | 31.4% | 10.5% | 0.736% (active) | -55.1% (active) | -85.7% (active) | 47.1% | 5.09% (active)
28 | O=S(=O)(NCCNc1cc(-c2cn(-c3ccccc3)nc2-c2cccc(O)c2)ccn1)c1ccccc1 | 26.4% | 67.8% | 14.7% | 44.4% | 37.2% | 49.5% | 25.4% | 36.7%
29 | Nc1ccc(Cl)cn1 | 86.7% | 104% | 106% | 102% | 94.7% | 95.4% | 113% | 100%
30 | CC(=O)O[C@H]1CC[C@]2(C)[C@H]3C(=O)C=C4[C@@H]5C[C@](C)(C(=O)N6CCCNCC6)CC[C@]5(C)CC[C@@]4(C)[C@]3(C)CC[C@H]2C1(C)C | -49.6% (active) | 86.9% | -14.9% (active) | -88.7% (active) | -88.7% (active) | -95.3% (active) | 11.2% | 13.4%
